In PubChem BioAssay (EPA / NIEHS):
Calls of active or inactive are those of the source. Rule for the calls: active = hit-call score of the fitted dose curve at least 0.9, where 1 is the maximum; inactive = score below 0.9.

Assays:
[1] = ATG_GLI_CIS: Attagene CIS-FACTORIAL HepG2 Assay for human Zinc Finger Protein GLI1 (AID 2282945); conditions: HepG2, Attagene cis-factorial reporter mRNA, GLI element; actives raise or lower the signal
Summary of the method: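 HepG2 cells transiently transfected with cis-promoter multiplexed reporter units report endogenous transcription factor activity. After 24 h chemical exposure, reporter mRNA was quantified by RT-PCR, 6-FAM labelling, HpaI digestion and capillary electrophoresis, with bidirectional fitting against DMSO.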

[2] = target: Bile acid receptor (Homo sapiens) (UniProt Q96RI1); assay: ATG_IR1_CIS: Attagene CIS-FACTORIAL HepG2 Assay for human Nuclear Receptor Subfamily 1 Group H Member 4 (NR1H4), IR1 submotif (AID 2282946); conditions: IR1 reporter transcription, actives raise or lower the signal
Sequence of Bile acid receptor (Homo sapiens) (Q96RI1 whole entry, looked up): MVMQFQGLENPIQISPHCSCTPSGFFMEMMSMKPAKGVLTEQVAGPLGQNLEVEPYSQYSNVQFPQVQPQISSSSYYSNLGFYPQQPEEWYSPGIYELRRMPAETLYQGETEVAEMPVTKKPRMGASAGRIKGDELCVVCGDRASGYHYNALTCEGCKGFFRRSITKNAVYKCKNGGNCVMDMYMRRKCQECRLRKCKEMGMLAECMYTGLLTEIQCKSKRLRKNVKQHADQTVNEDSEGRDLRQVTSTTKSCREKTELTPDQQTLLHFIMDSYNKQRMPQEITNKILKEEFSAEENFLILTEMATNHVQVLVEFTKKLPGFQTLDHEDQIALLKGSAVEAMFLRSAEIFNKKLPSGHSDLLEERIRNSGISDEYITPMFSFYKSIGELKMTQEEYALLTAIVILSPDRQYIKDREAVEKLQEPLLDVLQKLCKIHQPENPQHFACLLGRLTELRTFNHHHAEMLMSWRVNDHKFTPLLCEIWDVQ
Summary of the method: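 Transient MRTU transfection, HepG2; 24 h dosing; RNA → RT-PCR → 6-FAM primer extension → HpaI digest → capillary electrophoresis fluorescence. Gain/loss of signal fitted relative to DMSO.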

[3] = ATG_GRE_CIS: Attagene CIS-FACTORIAL HepG2 Assay for human Glucocorticoid Response Elements (GRE) (AID 2282947); conditions: HepG2 GRE cis-reporter, Attagene multiplex mRNA; actives raise or lower the signal
Summary of the method: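 Following 24 h chemical exposure of transiently transfected HepG2 cells, total RNA was reverse-transcribed and reporter cDNA amplified, fluorescently labelled and sized by capillary electrophoresis. Signal gain or loss was fitted relative to DMSO vehicle.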

[4] = ATG_ISRE_CIS: Attagene CIS-FACTORIAL HepG2 Assay for human Interferon Regulatory Factor 1 (IRF1) binding to an Interferon-Stimulated Response Element (ISRE) (AID 2282948); conditions: HepG2 ISRE cis-reporter (Attagene), mRNA transcription readout; actives raise or lower the signal
Summary of the method: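 Transfected HepG2 (multiple reporter transcription units, cis elements) dosed 24 h. RNA → oligo(dT) RT → PCR → 6-FAM primer extension → HpaI → CE. DMSO = negative control/baseline.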

[5] = ATG_M_32_CIS: Attagene CIS-FACTORIAL HepG2 Assay for M32 Transcription Factor (Internal Marker) (AID 2282949); conditions: HepG2 Attagene cis-factorial M32 reporter, mRNA; actives raise or lower the signal;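 note: background control marker of the multiplexed CIS panel rather than a real target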
Summary of the method: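 Fluorescent capillary electrophoresis peaks of HpaI-digested, FAM-labelled RT-PCR reporter products give the signal. Source: transiently transfected human liver HepG2 cells, 24 h after chemical dosing; bidirectional fitting against DMSO.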

[6] = ATG_M_06_CIS: Attagene CIS-FACTORIAL HepG2 Assay for M06 Transcription Factor (Internal Marker) (AID 2282950); conditions: HepG2 Attagene CIS-FACTORIAL M06 internal marker reporter; actives raise or lower the signal
Summary of the method: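 Read-out is fluorescence of labelled reporter cDNA fragments resolved by capillary electrophoresis after RT-PCR. Cells: HepG2 carrying transfected cis-promoter reporter units, treated 24 h. Gain or loss of signal fitted relative to DMSO.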

[7] = target: Hypoxia-inducible factor 1-alpha (Homo sapiens) (UniProt Q16665); assay: ATG_HIF1a_CIS: Attagene CIS-FACTORIAL HepG2 Assay for human Hypoxia Inducible Factor 1 (HIF1A) (AID 2282951); conditions: HepG2 Attagene cis-factorial HIF1a reporter transcription; actives raise or lower the signal
Sequence of Hypoxia-inducible factor 1-alpha (Homo sapiens) (Q16665 whole entry, looked up): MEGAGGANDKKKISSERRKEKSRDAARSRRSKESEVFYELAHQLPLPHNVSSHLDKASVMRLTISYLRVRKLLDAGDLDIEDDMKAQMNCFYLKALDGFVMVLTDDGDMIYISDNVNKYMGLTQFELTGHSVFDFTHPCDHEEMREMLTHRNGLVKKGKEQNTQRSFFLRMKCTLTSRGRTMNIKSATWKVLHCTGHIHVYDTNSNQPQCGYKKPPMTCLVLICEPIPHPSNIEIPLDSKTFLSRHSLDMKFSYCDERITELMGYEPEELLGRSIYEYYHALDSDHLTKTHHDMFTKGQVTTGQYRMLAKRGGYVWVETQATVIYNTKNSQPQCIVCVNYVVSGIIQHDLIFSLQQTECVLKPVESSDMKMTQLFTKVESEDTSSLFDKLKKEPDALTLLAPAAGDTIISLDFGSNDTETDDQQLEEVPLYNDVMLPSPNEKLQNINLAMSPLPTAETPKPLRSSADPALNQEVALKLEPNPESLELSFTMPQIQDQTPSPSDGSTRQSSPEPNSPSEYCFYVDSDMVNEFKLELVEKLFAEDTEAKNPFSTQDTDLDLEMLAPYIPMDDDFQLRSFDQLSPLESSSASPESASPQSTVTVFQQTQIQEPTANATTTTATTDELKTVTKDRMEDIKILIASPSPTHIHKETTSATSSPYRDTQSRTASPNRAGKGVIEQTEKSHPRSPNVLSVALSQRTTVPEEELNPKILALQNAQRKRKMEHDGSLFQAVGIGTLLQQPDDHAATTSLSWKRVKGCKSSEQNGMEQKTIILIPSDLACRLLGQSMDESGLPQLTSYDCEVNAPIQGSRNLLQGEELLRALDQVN
Summary of the method: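 Dosed 24 h, transfected HepG2 cells yielded total RNA whose reporter transcripts were RT-PCR-amplified and sized by capillary electrophoresis using fluorescent labelling; DMSO defined baseline, with gain and loss of signal both fitted.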

[8] = target: Heat shock factor protein 1 (Homo sapiens) (UniProt Q00613); assay: ATG_HSE_CIS: Attagene CIS-FACTORIAL HepG2 Assay for human Heat Shock Transcription Factor 1 (HSE) (AID 2282953); conditions: HepG2 HSE cis-reporter, Attagene RNA transcription; actives raise or lower the signal
Sequence of Heat shock factor protein 1 (Homo sapiens) (Q00613 whole entry, looked up): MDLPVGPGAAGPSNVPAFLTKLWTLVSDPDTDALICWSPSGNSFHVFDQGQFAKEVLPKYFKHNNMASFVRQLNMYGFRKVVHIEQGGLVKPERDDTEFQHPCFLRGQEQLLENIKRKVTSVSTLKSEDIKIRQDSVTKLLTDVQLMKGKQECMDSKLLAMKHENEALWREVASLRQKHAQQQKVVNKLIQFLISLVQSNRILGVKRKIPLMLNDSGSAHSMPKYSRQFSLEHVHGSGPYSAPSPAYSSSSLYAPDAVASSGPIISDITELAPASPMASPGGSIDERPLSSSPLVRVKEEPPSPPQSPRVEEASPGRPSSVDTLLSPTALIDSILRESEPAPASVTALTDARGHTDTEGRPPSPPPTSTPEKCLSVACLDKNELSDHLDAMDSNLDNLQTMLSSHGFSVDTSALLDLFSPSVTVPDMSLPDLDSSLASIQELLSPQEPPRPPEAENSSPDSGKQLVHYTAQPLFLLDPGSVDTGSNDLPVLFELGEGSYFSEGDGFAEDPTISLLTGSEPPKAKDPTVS
Summary of the method: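 HepG2, transient MRTU transfection, cis-promoter reporters (endogenous TF activity). 24 h compound. RNA → oligo(dT) RT → PCR → 6-FAM primer extension → HpaI cut → CE. Bidirectional fit vs DMSO.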

[9] = ATG_MRE_CIS: Attagene CIS-FACTORIAL HepG2 Assay for human Metal Responsive Element (MRE) (AID 2282954); conditions: HepG2 MRE cis-reporter transcription, Attagene multiplex; actives raise or lower the signal
Summary of the method: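 Step one: transfect HepG2 with cis-regulated reporter units. Step two: dose 24 h. Step three: isolate RNA, RT-PCR, 6-FAM label, HpaI digest, capillary electrophoresis. Fit bidirectionally to DMSO.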

[10] = ATG_PBREM_CIS: Attagene CIS-FACTORIAL HepG2 Assay for human Phenobarbital-responsive Enhancer Module (PBREM) (AID 2282955); conditions: HepG2 PBREM cis-reporter, Attagene multiplexed transcription; actives raise or lower the signal
Summary of the method: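 Transfected liver-derived HepG2 cells exposed 24 h; PBREM reporter transcript quantified via RT-PCR and capillary electrophoresis, with activity in either direction referenced to DMSO.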

[11] = target: Paired box protein Pax-6 (Homo sapiens) (UniProt P26367); assay: ATG_Pax6_CIS: Attagene CIS-FACTORIAL HepG2 Assay for human Paired Box 6 (PAX6) (AID 2282956); conditions: HepG2 CIS-FACTORIAL PAX6 reporter transcription, RNA readout; actives raise or lower the signal
Sequence of Paired box protein Pax-6 (Homo sapiens) (P26367 whole entry, looked up): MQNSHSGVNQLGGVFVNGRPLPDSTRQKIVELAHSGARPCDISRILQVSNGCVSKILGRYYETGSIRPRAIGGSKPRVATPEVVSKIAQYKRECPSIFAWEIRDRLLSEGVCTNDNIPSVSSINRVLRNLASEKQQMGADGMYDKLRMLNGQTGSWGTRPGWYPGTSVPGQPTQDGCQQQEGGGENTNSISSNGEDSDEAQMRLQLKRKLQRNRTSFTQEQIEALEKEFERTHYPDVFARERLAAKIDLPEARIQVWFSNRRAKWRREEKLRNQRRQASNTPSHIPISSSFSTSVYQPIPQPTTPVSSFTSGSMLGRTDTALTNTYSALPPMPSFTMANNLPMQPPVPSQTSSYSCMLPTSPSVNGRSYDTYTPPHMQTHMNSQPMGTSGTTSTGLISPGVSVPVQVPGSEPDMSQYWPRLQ
Summary of the method: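 Transient MRTU transfection of HepG2 → compound exposure 24 h → TriZol RNA, oligo(dT) RT → PCR, 6-FAM primer extension, HpaI cut → capillary electrophoresis; activity fitted both directions against DMSO.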

[12] = ATG_PXRE_CIS: Attagene CIS-FACTORIAL HepG2 Assay for human Pregnane X Receptor Element (PXRE) (AID 2282957); conditions: HepG2 Attagene CIS-FACTORIAL PXRE reporter, mRNA; actives raise or lower the signal
Summary of the method: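 HepG2 cells transiently transfected with cis-element-driven multiplexed reporter units; after 24 h chemical exposure, reporter mRNA measured by RT-PCR, 6-FAM labelling, HpaI digestion and capillary electrophoresis. Bidirectional fitting relative to DMSO.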

[13] = ATG_RORE_CIS: Attagene CIS-FACTORIAL HepG2 Assay for human RAR-related Orphan Receptor Element (RORE) (AID 2282959); conditions: HepG2 Attagene cis-factorial RORE reporter, mRNA; actives raise or lower the signal
Summary of the method: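 Transiently transfected HepG2 reporter cells were treated 24 h. Reporter transcripts were detected by RT-PCR and capillary electrophoresis, with bidirectional fitting against DMSO.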

[14] = ATG_Sox_CIS: Attagene CIS-FACTORIAL HepG2 Assay for human SRY-box transcription factor (SOX) (AID 2282960); conditions: HepG2 Attagene cis-factorial SOX reporter, mRNA; actives raise or lower the signal
Summary of the method: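 Gain- or loss-of-signal endpoint, fitted bidirectionally with DMSO as negative control. Based on reporter mRNA from transfected HepG2 cells harvested 24 h post-treatment and quantified via RT-PCR and capillary electrophoresis.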

[15] = target: Transcription factor Sp1 (Homo sapiens) (UniProt P08047); assay: ATG_Sp1_CIS: Attagene CIS-FACTORIAL HepG2 Assay for human Specificity Protein 1 (Sp1) (AID 2282961); conditions: HepG2 Sp1 cis-reporter transcription, actives raise or lower the signal
Sequence of Transcription factor Sp1 (Homo sapiens) (P08047 whole entry, looked up, the tested form may be a part): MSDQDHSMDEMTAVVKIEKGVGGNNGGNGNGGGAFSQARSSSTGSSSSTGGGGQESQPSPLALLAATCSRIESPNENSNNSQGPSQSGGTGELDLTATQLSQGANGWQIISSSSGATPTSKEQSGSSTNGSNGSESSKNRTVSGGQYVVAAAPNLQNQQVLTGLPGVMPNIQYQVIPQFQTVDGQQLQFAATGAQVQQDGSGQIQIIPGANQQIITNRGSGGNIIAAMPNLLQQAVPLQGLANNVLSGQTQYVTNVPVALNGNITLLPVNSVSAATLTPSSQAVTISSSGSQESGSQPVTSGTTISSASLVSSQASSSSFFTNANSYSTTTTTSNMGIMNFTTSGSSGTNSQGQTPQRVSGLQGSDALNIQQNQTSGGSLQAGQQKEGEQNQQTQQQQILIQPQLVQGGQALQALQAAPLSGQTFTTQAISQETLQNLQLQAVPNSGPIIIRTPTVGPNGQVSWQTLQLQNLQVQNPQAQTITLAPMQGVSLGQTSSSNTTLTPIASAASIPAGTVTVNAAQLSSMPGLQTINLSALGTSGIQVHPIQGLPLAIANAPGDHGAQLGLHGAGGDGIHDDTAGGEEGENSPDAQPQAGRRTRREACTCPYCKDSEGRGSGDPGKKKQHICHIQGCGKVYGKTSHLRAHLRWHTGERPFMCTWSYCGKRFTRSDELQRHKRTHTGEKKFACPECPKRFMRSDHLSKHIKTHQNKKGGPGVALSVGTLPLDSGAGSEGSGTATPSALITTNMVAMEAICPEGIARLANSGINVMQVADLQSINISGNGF
Summary of the method: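 Endpoint reflects endogenous Sp1 transcriptional activity, not an exogenous fusion protein: HepG2 cells with transfected cis-regulated reporters, 24 h dosing, RT-PCR/capillary electrophoresis mRNA read-out, DMSO-normalised bidirectional fit.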

[16] = ATG_SREBP_CIS: Attagene CIS-FACTORIAL HepG2 Assay for human Sterol Regulatory Element Binding (SREBP) (AID 2282962); conditions: HepG2 Attagene cis-factorial SREBP reporter, mRNA; actives raise or lower the signal
Summary of the method: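 Transfected HepG2 (cis-regulated reporter library, endogenous TFs) → compound 24 h → total RNA → oligo(dT) RT → reporter-specific PCR → FAM primer extension, HpaI cut → CE fluorescence. Fit bidirectional vs DMSO.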

[17] = target: Signal transducer and activator of transcription 3 (Homo sapiens) (UniProt P40763); assay: ATG_STAT3_CIS: Attagene CIS-FACTORIAL HepG2 Assay for human Signal Transducer and Activator of Transcription 3 (STAT3) (AID 2282963); conditions: HepG2, Attagene cis-factorial STAT3 reporter transcription; actives raise or lower the signal
Sequence of Signal transducer and activator of transcription 3 (Homo sapiens) (P40763 whole entry, looked up): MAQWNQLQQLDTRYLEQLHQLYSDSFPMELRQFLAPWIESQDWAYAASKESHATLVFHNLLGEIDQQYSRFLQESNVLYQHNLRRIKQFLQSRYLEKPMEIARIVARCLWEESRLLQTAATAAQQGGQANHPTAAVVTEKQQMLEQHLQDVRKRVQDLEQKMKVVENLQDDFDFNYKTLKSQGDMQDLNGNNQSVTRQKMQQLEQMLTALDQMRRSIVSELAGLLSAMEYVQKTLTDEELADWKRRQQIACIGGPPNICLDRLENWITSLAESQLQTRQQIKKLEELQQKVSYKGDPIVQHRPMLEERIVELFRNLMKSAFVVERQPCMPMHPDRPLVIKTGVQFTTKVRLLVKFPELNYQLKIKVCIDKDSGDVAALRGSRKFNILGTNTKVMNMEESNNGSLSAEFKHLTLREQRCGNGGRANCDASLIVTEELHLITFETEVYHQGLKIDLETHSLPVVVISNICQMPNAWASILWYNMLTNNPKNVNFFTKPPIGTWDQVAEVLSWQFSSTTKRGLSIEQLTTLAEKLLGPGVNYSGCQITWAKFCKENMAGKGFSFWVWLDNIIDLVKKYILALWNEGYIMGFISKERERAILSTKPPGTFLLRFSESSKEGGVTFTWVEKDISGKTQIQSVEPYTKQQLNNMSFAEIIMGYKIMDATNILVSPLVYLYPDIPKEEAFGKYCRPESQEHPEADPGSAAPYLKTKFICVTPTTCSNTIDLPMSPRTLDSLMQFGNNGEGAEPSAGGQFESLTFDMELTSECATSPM
Summary of the method: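 Transcript-level reporter assay. HepG2 transient MRTU transfection, 24 h exposure, fluorescence detection after RT-PCR and CE; DMSO baseline.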

[18] = ATG_TA_CIS: Attagene CIS-FACTORIAL HepG2 Assay for human TA Basal Promoter (AID 2282964); conditions: HepG2 Attagene CIS-factorial TA basal promoter reporter; actives raise or lower the signal
Summary of the method: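 Read-out: fluorescent reporter-transcript fragments resolved by capillary electrophoresis after RT-PCR and HpaI digestion. Source: HepG2 cells carrying transiently transfected multi-reporter cis constructs, treated 24 h. Endpoint fitted bidirectionally relative to DMSO.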

[19] = target: Hepatocyte nuclear factor 6 (Homo sapiens) (UniProt Q9UBC0); assay: ATG_HNF6_CIS: Attagene CIS-FACTORIAL HepG2 Assay for human Hepatocyte Nuclear Factor 6 (HNF6) (AID 2282952); conditions: HepG2 Attagene cis-factorial HNF6 reporter transcription; actives raise or lower the signal
Sequence of Hepatocyte nuclear factor 6 (Homo sapiens) (Q9UBC0 whole entry, looked up, the tested form may be a part): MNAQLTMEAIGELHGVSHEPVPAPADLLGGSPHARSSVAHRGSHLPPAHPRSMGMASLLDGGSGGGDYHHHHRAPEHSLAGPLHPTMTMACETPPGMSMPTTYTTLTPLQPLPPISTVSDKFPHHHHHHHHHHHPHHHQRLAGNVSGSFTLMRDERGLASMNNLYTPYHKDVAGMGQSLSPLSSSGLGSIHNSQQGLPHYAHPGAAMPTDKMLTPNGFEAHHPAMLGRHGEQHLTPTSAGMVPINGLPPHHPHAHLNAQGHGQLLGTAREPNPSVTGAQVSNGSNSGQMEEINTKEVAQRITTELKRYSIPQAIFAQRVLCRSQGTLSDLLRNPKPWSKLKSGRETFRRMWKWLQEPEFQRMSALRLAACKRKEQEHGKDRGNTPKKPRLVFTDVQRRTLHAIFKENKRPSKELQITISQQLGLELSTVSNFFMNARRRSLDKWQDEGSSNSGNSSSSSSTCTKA
Summary of the method: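 HepG2 cells transiently transfected with cis-element-driven multiplexed reporter units measuring endogenous transcription factor activity. After 24 h exposure, reporter mRNA quantified by RT-PCR, FAM-labelled fragments and capillary electrophoresis; bidirectional fitting versus DMSO.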

[20] = ATG_PPRE_CIS: Attagene CIS-FACTORIAL HepG2 Assay for human Peroxisome Proliferator-activated Response Element (PPRE) (AID 2282958); conditions: HepG2 PPRE cis-element reporter, Attagene transcription factor profiling; actives raise or lower the signal
Summary of the method: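 Measured endpoint: PPRE-controlled reporter mRNA, detected by RT-PCR and capillary electrophoresis fluorescence, from transiently transfected HepG2 cells 24 h after dosing. Curves fitted in both directions using DMSO baseline.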

Measured: outcome

CCOC(=O)c1ccccc1C
not listed: [19] | [20]
inactive: all other assays above

N#Cc1ccc(C(c2ccc(C#N)cc2)n2cncn2)cc1
not listed: [4] | [8] | [10] | [13]
inactive: all other assays above

CCCCCCOC(=O)CCCCC(=O)OCCCCCC
not listed: [3] | [12]
inactive: all other assays above

Cc1c[nH]c(=O)[nH]c1=O
not listed: [4] | [10] | [18] | [19]
inactive: all other assays above
